For assay [1], the target named is T1, Serine/threonine-protein kinase D2 (Homo sapiens) (UniProt Q9BZL6).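 Note: mean value of PRKD2 inhibition, from the GSK PKIS screening panel.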
T1 sequence (whole entry): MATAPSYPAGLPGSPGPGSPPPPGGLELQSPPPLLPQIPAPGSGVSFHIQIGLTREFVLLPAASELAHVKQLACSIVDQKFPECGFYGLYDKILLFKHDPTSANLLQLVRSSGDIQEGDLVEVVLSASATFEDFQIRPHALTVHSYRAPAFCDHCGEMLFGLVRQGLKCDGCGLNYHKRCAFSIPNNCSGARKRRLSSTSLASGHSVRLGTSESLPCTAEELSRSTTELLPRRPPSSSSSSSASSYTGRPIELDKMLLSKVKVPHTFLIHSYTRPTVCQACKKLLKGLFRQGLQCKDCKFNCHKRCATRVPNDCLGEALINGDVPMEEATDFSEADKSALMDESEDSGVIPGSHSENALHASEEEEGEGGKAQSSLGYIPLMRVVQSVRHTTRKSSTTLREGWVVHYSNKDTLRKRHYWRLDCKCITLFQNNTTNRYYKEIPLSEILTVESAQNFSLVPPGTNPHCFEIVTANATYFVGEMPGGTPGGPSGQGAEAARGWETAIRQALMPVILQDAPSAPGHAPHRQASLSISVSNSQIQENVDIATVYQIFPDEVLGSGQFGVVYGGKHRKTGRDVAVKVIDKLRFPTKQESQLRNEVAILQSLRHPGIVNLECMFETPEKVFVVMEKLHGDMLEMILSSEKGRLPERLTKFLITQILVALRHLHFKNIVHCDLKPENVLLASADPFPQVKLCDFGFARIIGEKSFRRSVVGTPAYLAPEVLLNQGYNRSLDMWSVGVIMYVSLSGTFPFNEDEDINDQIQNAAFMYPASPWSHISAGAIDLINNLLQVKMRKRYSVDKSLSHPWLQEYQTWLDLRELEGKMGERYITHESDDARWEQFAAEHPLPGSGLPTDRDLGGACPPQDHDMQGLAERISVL
The note with it: at 1 µM.

Assay [2] addresses T2, Serine/threonine-protein kinase D3 (Homo sapiens) (UniProt O94806).
T2 sequence (whole entry): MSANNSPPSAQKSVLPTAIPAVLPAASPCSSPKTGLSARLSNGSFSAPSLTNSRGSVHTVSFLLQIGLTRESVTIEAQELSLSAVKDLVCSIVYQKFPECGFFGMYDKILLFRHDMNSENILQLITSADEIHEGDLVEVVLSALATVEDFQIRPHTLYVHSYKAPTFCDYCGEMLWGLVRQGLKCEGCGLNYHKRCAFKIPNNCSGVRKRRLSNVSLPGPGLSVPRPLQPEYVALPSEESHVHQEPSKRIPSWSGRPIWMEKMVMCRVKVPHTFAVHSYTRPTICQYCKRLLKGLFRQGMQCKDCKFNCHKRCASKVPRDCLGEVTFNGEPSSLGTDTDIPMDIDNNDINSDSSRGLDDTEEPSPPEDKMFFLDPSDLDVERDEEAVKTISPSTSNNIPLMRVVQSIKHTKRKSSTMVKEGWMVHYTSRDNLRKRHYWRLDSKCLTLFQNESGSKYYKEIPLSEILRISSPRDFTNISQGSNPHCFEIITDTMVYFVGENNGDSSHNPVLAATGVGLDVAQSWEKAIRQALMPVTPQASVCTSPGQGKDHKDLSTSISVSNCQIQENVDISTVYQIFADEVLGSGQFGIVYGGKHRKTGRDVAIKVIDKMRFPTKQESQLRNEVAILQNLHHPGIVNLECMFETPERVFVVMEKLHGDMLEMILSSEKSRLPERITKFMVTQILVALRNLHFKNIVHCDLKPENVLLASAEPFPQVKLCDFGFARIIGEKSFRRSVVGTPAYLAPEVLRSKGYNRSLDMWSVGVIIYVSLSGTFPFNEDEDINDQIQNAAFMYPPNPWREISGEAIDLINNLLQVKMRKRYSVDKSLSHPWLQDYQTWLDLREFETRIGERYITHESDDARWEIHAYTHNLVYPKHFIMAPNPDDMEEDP
Particulars: at 0.1 µM.

The target of assay [3] is T2, Serine/threonine-protein kinase D3 (Homo sapiens). Particulars: at 1 µM.
Assay [4] addresses T3, cGMP-dependent protein kinase 1 (Homo sapiens) (UniProt Q13976).
T3 sequence (whole entry): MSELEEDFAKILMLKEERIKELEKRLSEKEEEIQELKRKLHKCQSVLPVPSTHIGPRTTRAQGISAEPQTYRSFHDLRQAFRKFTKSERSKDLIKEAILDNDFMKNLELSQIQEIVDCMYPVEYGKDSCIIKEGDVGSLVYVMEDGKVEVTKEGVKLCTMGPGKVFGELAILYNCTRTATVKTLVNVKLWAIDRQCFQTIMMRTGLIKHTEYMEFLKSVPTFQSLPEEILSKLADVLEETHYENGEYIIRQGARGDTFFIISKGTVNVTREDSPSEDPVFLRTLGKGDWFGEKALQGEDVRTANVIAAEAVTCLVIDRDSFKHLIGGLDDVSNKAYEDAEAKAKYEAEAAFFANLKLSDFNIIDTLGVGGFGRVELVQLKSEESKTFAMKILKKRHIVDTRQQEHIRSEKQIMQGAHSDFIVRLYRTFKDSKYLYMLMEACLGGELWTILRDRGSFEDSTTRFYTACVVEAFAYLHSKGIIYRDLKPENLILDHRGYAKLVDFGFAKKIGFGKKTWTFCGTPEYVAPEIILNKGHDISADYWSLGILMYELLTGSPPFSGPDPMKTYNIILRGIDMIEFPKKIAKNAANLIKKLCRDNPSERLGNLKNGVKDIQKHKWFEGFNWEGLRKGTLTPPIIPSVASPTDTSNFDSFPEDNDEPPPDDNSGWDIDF
Particulars: at 0.1 µM.

In assay [5] the target is T3, cGMP-dependent protein kinase 1 (Homo sapiens). Particulars: at 1 µM.
The target of assay [6] is T4, cGMP-dependent protein kinase 2 (Homo sapiens) (UniProt Q13237).
T4 sequence (whole entry): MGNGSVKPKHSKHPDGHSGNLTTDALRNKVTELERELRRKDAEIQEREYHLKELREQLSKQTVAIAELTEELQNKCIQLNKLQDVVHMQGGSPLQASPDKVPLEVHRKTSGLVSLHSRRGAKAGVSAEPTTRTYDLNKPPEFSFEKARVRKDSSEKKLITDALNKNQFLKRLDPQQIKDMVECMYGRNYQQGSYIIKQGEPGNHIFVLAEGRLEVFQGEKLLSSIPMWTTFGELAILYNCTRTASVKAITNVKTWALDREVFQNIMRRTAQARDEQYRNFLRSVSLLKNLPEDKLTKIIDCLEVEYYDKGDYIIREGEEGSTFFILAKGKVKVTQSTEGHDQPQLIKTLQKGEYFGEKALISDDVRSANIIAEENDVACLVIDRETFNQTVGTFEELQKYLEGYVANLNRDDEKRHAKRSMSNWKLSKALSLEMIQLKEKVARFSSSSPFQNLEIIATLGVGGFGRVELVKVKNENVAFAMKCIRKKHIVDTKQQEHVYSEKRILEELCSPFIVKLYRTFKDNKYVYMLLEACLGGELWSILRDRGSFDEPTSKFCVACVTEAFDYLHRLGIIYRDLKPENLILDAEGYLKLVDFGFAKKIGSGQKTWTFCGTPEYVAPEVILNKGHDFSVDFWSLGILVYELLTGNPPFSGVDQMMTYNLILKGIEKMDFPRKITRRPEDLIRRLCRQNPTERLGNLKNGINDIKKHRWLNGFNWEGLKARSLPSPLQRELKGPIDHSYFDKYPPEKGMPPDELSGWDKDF
Particulars: at 0.1 µM.

The target of assay [7] is T4, cGMP-dependent protein kinase 2 (Homo sapiens). Particulars: at 1 µM.
In assay [8] the target is T5, cAMP-dependent protein kinase catalytic subunit PRKX (Homo sapiens) (UniProt P51817).
T5 sequence (whole entry): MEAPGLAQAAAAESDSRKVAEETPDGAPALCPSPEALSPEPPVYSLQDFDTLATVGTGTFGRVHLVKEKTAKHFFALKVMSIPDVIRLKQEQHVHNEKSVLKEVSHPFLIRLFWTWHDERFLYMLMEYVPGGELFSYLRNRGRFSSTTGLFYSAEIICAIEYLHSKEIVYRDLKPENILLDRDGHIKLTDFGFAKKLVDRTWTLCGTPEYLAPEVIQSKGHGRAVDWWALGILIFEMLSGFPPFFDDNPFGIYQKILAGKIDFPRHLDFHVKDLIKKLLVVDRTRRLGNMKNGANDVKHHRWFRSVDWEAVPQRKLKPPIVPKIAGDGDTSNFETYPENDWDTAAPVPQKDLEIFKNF
Particulars: at 0.1 µM.

Assay [9] has as its target T5, cAMP-dependent protein kinase catalytic subunit PRKX (Homo sapiens). The note with it: at 1 µM.
Assay [10] has as its target Rho-associated protein kinase 1 (Homo sapiens) (UniProt Q13464). The note with it: at 0.1 µM.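 Note: values are mean percent inhibition of ROCK1.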

Where “and” joins values, the source holds several entries; their conditions need not be identical. Equal values may be shown once.

Sequence of Rho-associated protein kinase 1 (Homo sapiens) (Q13464 2-1354 limits assumed): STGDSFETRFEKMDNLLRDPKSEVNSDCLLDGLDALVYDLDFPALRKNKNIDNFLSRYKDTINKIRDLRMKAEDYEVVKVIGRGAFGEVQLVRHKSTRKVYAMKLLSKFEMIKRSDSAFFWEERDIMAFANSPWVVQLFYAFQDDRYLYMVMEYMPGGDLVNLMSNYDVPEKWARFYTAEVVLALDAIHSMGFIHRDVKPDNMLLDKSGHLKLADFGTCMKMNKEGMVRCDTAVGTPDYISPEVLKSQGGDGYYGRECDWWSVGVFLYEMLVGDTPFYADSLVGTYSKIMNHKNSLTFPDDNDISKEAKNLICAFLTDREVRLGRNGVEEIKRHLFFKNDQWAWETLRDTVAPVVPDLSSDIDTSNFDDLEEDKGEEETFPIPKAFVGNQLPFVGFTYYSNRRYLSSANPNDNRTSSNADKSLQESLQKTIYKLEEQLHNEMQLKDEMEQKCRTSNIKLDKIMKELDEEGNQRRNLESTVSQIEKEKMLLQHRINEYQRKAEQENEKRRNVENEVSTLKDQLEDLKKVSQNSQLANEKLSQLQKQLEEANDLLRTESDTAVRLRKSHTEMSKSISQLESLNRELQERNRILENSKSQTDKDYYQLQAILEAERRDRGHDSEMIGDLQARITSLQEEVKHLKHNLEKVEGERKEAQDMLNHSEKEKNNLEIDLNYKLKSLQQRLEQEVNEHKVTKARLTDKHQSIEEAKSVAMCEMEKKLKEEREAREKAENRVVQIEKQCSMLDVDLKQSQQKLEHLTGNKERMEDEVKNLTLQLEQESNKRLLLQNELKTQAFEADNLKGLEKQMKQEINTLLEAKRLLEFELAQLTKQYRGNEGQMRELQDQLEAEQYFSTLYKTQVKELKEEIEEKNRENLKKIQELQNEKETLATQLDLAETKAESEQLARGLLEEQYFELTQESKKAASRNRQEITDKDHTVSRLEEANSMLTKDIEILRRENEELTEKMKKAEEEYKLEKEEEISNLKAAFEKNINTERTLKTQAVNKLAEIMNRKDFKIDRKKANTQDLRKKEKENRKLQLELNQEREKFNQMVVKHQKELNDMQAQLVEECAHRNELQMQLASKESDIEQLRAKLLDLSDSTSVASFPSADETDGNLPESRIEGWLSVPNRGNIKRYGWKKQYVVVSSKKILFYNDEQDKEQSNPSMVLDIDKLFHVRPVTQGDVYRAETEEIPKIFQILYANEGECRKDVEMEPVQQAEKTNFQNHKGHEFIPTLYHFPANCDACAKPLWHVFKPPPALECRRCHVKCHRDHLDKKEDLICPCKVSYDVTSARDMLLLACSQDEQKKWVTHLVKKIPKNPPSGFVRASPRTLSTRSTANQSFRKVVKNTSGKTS

The term inhibition denotes the drop in the measured response relative to a control, in per cent. As for `CCS(=O)(=O)c1ccc(OC)c(Nc2ncc(-c3cccc(C(C)=O)c3)o2)c1`, the inhibition was 1% in [1]; 2.85% in [2]; 1.31% in assay [3]; 1.67% in assay [4]; 2.08% in assay [5]; -0.65% in [6]. Further, the inhibition in [7] was determined as 2.63%; in assay [8] it was 1.59%; in [9], 3.12%; in assay [10], 0.01%.
As for `Fc1ccc(Nc2nccc(-c3c(-c4ccc(C(F)(F)F)cc4)nn4ncccc34)n2)cc1F`, the inhibition in assay [1] came out at 3.98%; in assay [2], 5.05%; in [3], 4.35%; in [4], 2.4%; in [5], 3.28%; in assay [6] it was 0.92%. Besides, the inhibition in [7] was 2.82%; in assay [8] it was 0.62%; in assay [9], -1.3%; in assay [10] it was 0.45%.
As for `COc1cc(N2CCN(C(C)C)CC2)ccc1Nc1nc(Nc2cccc(F)c2C(=O)O)c2cc[nH]c2n1`, the inhibition was found to be 4.66% in [1]; 4.61% in assay [2]; 4.8% in [3]; 1.6% in assay [4]; 5.7% in [5]; 1.77% in assay [6]. Moreover, the inhibition was determined as 3.84% in assay [7], 1.23% in [8], 2.86% in [9] and 0.41% in [10].
With `O=C(O[C@H]1CN[C@H](C#Cc2cc3ncnc(Nc4ccc5c(ccn5Cc5cc(F)ccc5F)c4)c3s2)C1)N1CCOCC1`, the inhibition was 5.35% in [1]; 5.21% in [2]; 6.35% in assay [3]; 2.6% in assay [4]; 3.55% in assay [5]; 2.56% in assay [6]. The inhibition in assay [7] is 3.72%; in [8], 2.19%; in [9], 2.67%; in [10], 0.77%.
As for `Nc1nonc1-c1nc2cnccc2n1C1CC1`, the inhibition is 18.3% and 17.4% in assay [1]; 5.14% and 1.26% in [2]; 21.9% and 19.9% in assay [3]; 13.6% and 15.4% in [4]; 50.7% and 56.1% in assay [5]; 36.7% and 40.2% in assay [6]. Moreover, the inhibition is 65.8% and 69.3% in [7]; 3.44% and 4.71% in [8]; 23.7% and 26.4% in assay [9]; 43.6% and 46.2% in assay [10].
`CS(=O)(=O)Nc1ccc(-c2ccc3c(NC(=O)C4CC4)n[nH]c3c2)cc1`: the inhibition in assay [1] worked out at 5.01%; in assay [2], 3.46%; in [3], 6.13%; in assay [4], 2.24%; in [5], 3.26%; in [6], 1.29%. The inhibition was 2.97% in assay [7], 1.03% in assay [8], -0.97% in assay [9] and 0.87% in [10].
For the compound `c1cnn2ncc(-c3ccnc(NCCCN4CCOCC4)n3)c2c1`, the inhibition came out at 5.4% in assay [1]; 3.94% in assay [2]; 5% in [3]; 3.07% in assay [4]; 8.93% in [5]; 3.44% in assay [6]. Also, the inhibition came out at 4.91% in assay [7], 1.06% in assay [8], 3.97% in assay [9] and 2.01% in assay [10].
Consider `CS(=O)(=O)CCNCc1ccc(-c2ccc3ncnc(Nc4ccc(OCc5ccccc5)cc4)c3c2)o1`, for which the inhibition in [1] stood at 2.54%; in assay [2], 3.53%; in assay [3], 3.51%; in assay [4], 2.37%; in assay [5] it was 1.88%; in assay [6] it was 2.69%. The inhibition in [7] was 2.6%; in assay [8], 1.54%; in assay [9], 1.49%; in [10], 1.22%.

These data come from ChEMBL document CHEMBL1961873, “Compounds: GSK PKIS; Assays: Nanosyn kinase panel” (2012).
